Data taken from PubChem BioAssay AID741 (SRMLSC, 2007).
Inconclusive results are not listed. Active and inactive are the calls of the source. Cut-off read from the data, not from the text of the source: active = toxicity enhancement factor above about 0.054; inconclusive = between about 0.00067 and that limit; inactive = weaker than that.

Experiment: reversers of MRP drug resistance, dose response, cell-based (AID 741)
Conditions: MRP-overexpressing cells, viability with/without cytotoxic drug; slope difference: measured here: slope difference tox minus reversal, stronger effect = higher value; toxicity enhancement factor: stronger effect = higher value; viability: measured here: viability series, compound alone, at 10 µM, stronger effect = lower value

Row | Compound | slope difference | toxicity enhancement factor | viability [%]
1 | O[C@H]1[C@H](O)[C@@H](O)CN2CC[C@H](O)[C@H]12 | -0.39 | -0.0036 (inactive) | 98.5
2 | O=C1CCCC2C3CCCN4CCCC(CN12)C34 (stereo unspecified) | -0.494 | -0.0048 (inactive) | 94.7
